Most compounds without a hit are left out; they make up all but 0.84% or so of the library.
G6PDH CS: L. mesenteroides G6PDH inhibition counter-screen. Purified L. mesenteroides G6PDH, diaphorase/resazurin coupled fluorescence, 45 min. inhibition, % at 5 µM. actives 0.12% (n = 200,000). AID 1020; in the data active = inhibition above about 50%
TbHK1 inh: blocks Trypanosoma brucei hexokinase 1 activity; recombinant TbHK1, G6PDH-coupled NADH A340; inhibition, % at 10 µM; actives 0.11% (n = 220,000);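 active = inhibition of 50% or more in the single-dose primary screen; inactive = inhibition below 50%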
p97 inhibitor: blocks human p97 ATPase activity; AID 1481; actives 0.42% (n = 220,000); P55072; recombinant p97 ATPase, Kinase-Glo ATP luminescence, 3 h; inhibition, % at 8 µM; in the data active = inhibition above about 15%
S1P3 antag-1: blocks the human S1P3 receptor; Q99500; CHO S1P3 NFAT-BLA reporter, FRET fluorescence, antagonist mode; inhibition, % at 4.98 µM; actives 0.27% (n = 170,000); AID 485;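 active = inhibition above the plate cutoff, the mean inhibition of test wells on that plate plus 3 SD, cut at about 28% in these data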;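 note: cells challenged with S1P at its EC80 of 0.8 µM; blue over green emission ratio from cleaved BLA substrate after 4 h stimulation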
DTT redox prof: compounds producing H2O2 with reducing agent – biochemical, NIH compound library profiling, artefact control for MLSCN library redox annotation, primary screen; AID 878; DTT-dependent redox cycling H2O2, phenol red/HRP absorbance; 100% = 100 µM peroxide control, 0% = buffer; activation, % at 10 µM; actives 0.03% (n = 200,000);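 active = activation of at least 50% relative to the plate's high and low controls in the primary single-dose screen; inactive = activation below 50%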;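 note: compound incubated with DTT at 0.8 mM final as the reducing agent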
S1P3 antag-2: human S1P3 receptor antagonism, confirmation; inhibition, % at 4.98 µM; CHO S1P3 NFAT-BLA reporter, FRET, antagonist mode; shares compounds with S1P3 antag-1; actives 30% (n = 240);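 active = inhibition above the hit threshold that was computed for the earlier primary screen, cut at about 30% in these data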
Numbers stand for hits.

Results for O=C(COc1ccccc1Cl)NCCc1ccc2c(c1)OCCO2 ?
G6PDH CS: inactive; TbHK1 inh: inactive; p97 inhibitor: inactive; S1P3 antag-1: inactive; DTT redox prof: inactive

How did Cc1nn(-c2cccc(Cl)c2)c2c1C(c1ccncc1)C(C#N)=C(N)O2 (configuration not stated) do in these assays?
G6PDH CS: inactive; TbHK1 inh: inactive; p97 inhibitor: inactive; DTT redox prof: inactive

Results for CN1CCN(CCCC(=O)c2ccc(C3CCCC3)cc2)CC1 ?
G6PDH CS: inactive; TbHK1 inh: inactive; p97 inhibitor: inactive; S1P3 antag-1: inactive; DTT redox prof: inactive

What do the screens show for `Cc1cc(=O)[nH]c(SCC(=O)Nc2ccc(Cl)cn2)n1`?
G6PDH CS: inactive; TbHK1 inh: inactive; p97 inhibitor: inactive; DTT redox prof: inactive

Results for Cc1[nH]c2ccccc2c1C(=O)C(=O)NCC1CCCO1 (configuration not stated) ?
G6PDH CS: inactive; TbHK1 inh: inactive; p97 inhibitor: inactive; S1P3 antag-1: 53; DTT redox prof: inactive; S1P3 antag-2: inactive

How did Nc1c(NCc2ccccc2)c2ccccc2oc1=O do in these assays?
G6PDH CS: inactive; TbHK1 inh: inactive; p97 inhibitor: inactive; S1P3 antag-1: inactive; DTT redox prof: inactive

What do the screens show for `O=C1/C(=C\c2ccccn2)SC(=S)N1Nc1ncc(C(F)(F)F)cc1Cl`?
G6PDH CS: inactive; TbHK1 inh: inactive; p97 inhibitor: inactive; DTT redox prof: inactive

What do the screens show for `CC(C(=O)Nc1cccc(Br)c1)c1ccc([N+](=O)[O-])cc1` (configuration not stated)?
G6PDH CS: inactive; TbHK1 inh: inactive; p97 inhibitor: inactive; S1P3 antag-1: 30; DTT redox prof: inactive; S1P3 antag-2: inactive

Results for CCOC(=O)N1CCN(c2c(Nc3cc(C)[nH]n3)c(=O)c2=O)CC1 ?
G6PDH CS: inactive; TbHK1 inh: inactive; p97 inhibitor: inactive; S1P3 antag-1: inactive; DTT redox prof: inactive

How did CC(C)C(C(=O)O)N1C(=O)/C(=C/c2cccn2C)SC1=S (configuration not stated) do in these assays?
G6PDH CS: inactive; TbHK1 inh: inactive; p97 inhibitor: inactive; S1P3 antag-1: inactive; DTT redox prof: inactive

Results for C/C(=N\Nc1ccc([N+](=O)[O-])cc1)c1cc2ccccc2o1 ?
G6PDH CS: inactive; TbHK1 inh: inactive; p97 inhibitor: inactive; S1P3 antag-1: 54; DTT redox prof: inactive; S1P3 antag-2: 55

Results for NCc1nc(-c2ccc(Cl)cc2)no1 ?
G6PDH CS: inactive; TbHK1 inh: inactive; p97 inhibitor: inactive; S1P3 antag-1: inactive; DTT redox prof: inactive

How did Cc1ccc(S(=O)(=O)Oc2ccccc2/C=N/N=C(N)N)cc1 do in these assays?
G6PDH CS: inactive; TbHK1 inh: inactive; p97 inhibitor: inactive; S1P3 antag-1: 36; DTT redox prof: inactive; S1P3 antag-2: inactive

What do the screens show for `CC1(C)OC(=O)C(=CNCCc2ccc(O)cc2)C(=O)O1`?
G6PDH CS: inactive; TbHK1 inh: inactive; p97 inhibitor: inactive; S1P3 antag-1: 28; DTT redox prof: inactive; S1P3 antag-2: inactive

Results for Cc1ccn2cc(C(=O)NCc3ccco3)nc2c1 ?
G6PDH CS: inactive; TbHK1 inh: inactive; p97 inhibitor: inactive; S1P3 antag-1: 30; DTT redox prof: inactive; S1P3 antag-2: inactive

What do the screens show for `Cc1c(N=C2N=C(NC(=O)Nc3ccc(Cl)cc3)c3ccccc32)c(=O)n(-c2ccccc2)n1C`?
G6PDH CS: inactive; TbHK1 inh: inactive; p97 inhibitor: inactive; S1P3 antag-1: 40; DTT redox prof: inactive; S1P3 antag-2: inactive

How did COc1ccc(-c2[nH]ncc2N=Nc2cc(C)cc(C)c2)cc1 do in these assays?
G6PDH CS: inactive; TbHK1 inh: inactive; p97 inhibitor: inactive; S1P3 antag-1: 38; DTT redox prof: inactive; S1P3 antag-2: inactive

How did COc1ccc(-c2[nH]ncc2N=Nc2ccccc2)cc1 do in these assays?
G6PDH CS: inactive; TbHK1 inh: inactive; p97 inhibitor: inactive; S1P3 antag-1: inactive; DTT redox prof: inactive

What do the screens show for `CC(C)c1ccc(/C=C/C(=O)NCCC2=CCCCC2)cc1`?
G6PDH CS: inactive; TbHK1 inh: inactive; p97 inhibitor: inactive; S1P3 antag-1: 30; DTT redox prof: inactive; S1P3 antag-2: inactive

Results for COc1cc(/C=C2/SC(=O)NC2=O)ccc1Oc1ccc([N+](=O)[O-])cc1[N+](=O)[O-] ?
TbHK1 inh: inactive; p97 inhibitor: inactive; S1P3 antag-1: inactive

How did CCCCN(C)C(=O)c1cn(CC)c2ccc(S(=O)(=O)N(C)C)cc2c1=O do in these assays?
G6PDH CS: inactive; TbHK1 inh: inactive; p97 inhibitor: inactive; S1P3 antag-1: inactive; DTT redox prof: inactive

How did COc1c(F)c(F)c(C(=O)Nc2ccc(-c3nc4ccccc4[nH]3)cc2)c(F)c1F do in these assays?
G6PDH CS: inactive; TbHK1 inh: inactive; p97 inhibitor: inactive; S1P3 antag-1: 28; DTT redox prof: inactive; S1P3 antag-2: inactive

Results for C/C(=N/Nc1ccc([N+](=O)[O-])cc1)c1ccc(C)cc1C ?
G6PDH CS: inactive; TbHK1 inh: inactive; p97 inhibitor: inactive; S1P3 antag-1: 33; DTT redox prof: inactive; S1P3 antag-2: inactive

How did O=P(Cc1ccncc1)(c1ccccc1)c1ccccc1 do in these assays?
G6PDH CS: inactive; TbHK1 inh: inactive; p97 inhibitor: inactive; DTT redox prof: inactive

How did O=C(CSc1ccccc1)N1CCN(c2ccccn2)CC1 do in these assays?
G6PDH CS: inactive; TbHK1 inh: inactive; p97 inhibitor: inactive; S1P3 antag-1: inactive; DTT redox prof: inactive

What do the screens show for `O=C(CSc1nc(C2CCCCC2)n(-c2ccccc2)n1)NCC(F)(F)F`?
G6PDH CS: inactive; TbHK1 inh: inactive; p97 inhibitor: inactive; S1P3 antag-1: 51; DTT redox prof: inactive; S1P3 antag-2: inactive

Results for CCOC(=O)COc1cccc2c(=O)n(CC(=O)NCc3ccc(F)cc3)ccc12 ?
TbHK1 inh: inactive; p97 inhibitor: inactive; S1P3 antag-1: 30; S1P3 antag-2: inactive

Results for O=C(CNC(=O)c1cccc(F)c1)N/N=C/c1ccc(O)c([N+](=O)[O-])c1 ?
G6PDH CS: inactive; TbHK1 inh: inactive; p97 inhibitor: inactive; S1P3 antag-1: inactive; DTT redox prof: inactive

Results for CCOc1ccc(-c2nnc(SCC(=O)Nc3cc(C)on3)o2)cc1 ?
G6PDH CS: inactive; TbHK1 inh: inactive; p97 inhibitor: inactive; S1P3 antag-1: 33; DTT redox prof: inactive; S1P3 antag-2: inactive

How did Cc1snc(SCC(=O)N/N=C(\N)COc2ccc(F)cc2)c1C#N do in these assays?
G6PDH CS: inactive; TbHK1 inh: inactive; p97 inhibitor: inactive; DTT redox prof: inactive

How did O=C(Nc1ccccc1N1CCOCC1)c1cccs1 do in these assays?
G6PDH CS: inactive; TbHK1 inh: inactive; p97 inhibitor: inactive; DTT redox prof: inactive

Results for O=C1N/C(=C\c2ccc(O)cc2)C(O)=C1C=NCc1ccccc1 ?
G6PDH CS: inactive; TbHK1 inh: inactive; p97 inhibitor: inactive; S1P3 antag-1: 29; DTT redox prof: inactive; S1P3 antag-2: inactive

How did COc1ccc2[nH]c3c(N4CCc5ccccc5C4)ncnc3c2c1 do in these assays?
TbHK1 inh: inactive; p97 inhibitor: inactive; S1P3 antag-1: 31; S1P3 antag-2: inactive
